CHX counter: counter-screen hit for Shiga toxin inhibitors, cycloheximide | cell reporter, cycloheximide protein synthesis inhibition counterscreen | max response, % | 300,000 tested, 12% active | AID 2314; in the data active means max response mostly above about 13%, no sharp cut-off; inactive means mostly below about 14%; further: read at 38.3 µM for the half of the compounds with a filed dose; 0% is about no effect
FBPA Giardia inh: inhibitors of Giardia lamblia fructose-1,6-bisphosphate aldolase. Potency, µM (series often up to 59.6 µM), inactives show at the top dose activity, negative = inhibition, hits mostly inhibitors. AID 2451. A8B2U2. purified Giardia FBPA. 290,000 tested, 0.71% active; further: potency means the concentration at half of the fitted maximal effect; on the % scale 0 is the no-effect control and ±100 the full control effect; nearly all actives have a fitted effect of over 55% in size
Target sequence (A8B2U2 whole entry, looked up): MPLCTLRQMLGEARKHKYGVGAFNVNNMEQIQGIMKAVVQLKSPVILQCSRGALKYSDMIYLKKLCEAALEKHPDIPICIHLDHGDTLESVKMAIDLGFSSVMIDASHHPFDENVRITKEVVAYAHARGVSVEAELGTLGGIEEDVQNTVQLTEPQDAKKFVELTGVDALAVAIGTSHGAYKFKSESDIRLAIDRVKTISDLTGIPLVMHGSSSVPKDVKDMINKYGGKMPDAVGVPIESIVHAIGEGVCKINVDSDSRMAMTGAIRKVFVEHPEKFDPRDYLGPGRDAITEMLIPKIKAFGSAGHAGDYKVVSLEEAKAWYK
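Giardia FBPA (40 nM reagent) was preincubated 10 min at RT with compound (up to 57.5 uM final), then substrate plus GAPDH/TPI/NAD/arsenate coupling system with diaphorase/resazurin was added; resorufin fluorescence (525/598 nm) was read after 20 min.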
NS1 function inh: blocks influenza NS1 protein function; Potency, µM (series often up to 46.1 µM), for inactives: at the top dose activity, positive = more growth; 270,000 tested, 0.4% active; calls by dose curve; further: potency means the concentration at half of the fitted maximal effect; actives are rising curves; nearly all actives have a fitted effect of over 50% in size
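A cell-based growth assay was used: compounds that relieve NS1-induced slow growth of budding yeast raise OD600. Assay medium was yeast nitrogen base with ammonium sulphate and -URA supplement, pH 6.0, with 2% galactose.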
Pf growth 48h: P. falciparum growth inhibition at 48 hours (one generation). P. falciparum luciferase growth in erythrocytes, 48 h. 310,000 tested, 5.9% active. Potency, µM (series often up to 28.7 µM), inactives show at the top dose activity change, negative = inhibition, hits mostly inhibitors; further: potency means the concentration at half of the fitted maximal effect; on the % scale 0 is the no-effect control and ±100 the full control effect
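Here the parasites carry a stable luciferase gene and grow inside erythrocytes in Albumax-based RPMI medium with compound for one erythrocytic cycle. Activity is scored as loss of luminescent signal.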
Pf growth 96h: P. falciparum growth inhibition at 96 hours | Potency, µM (highest dose often 28.7 µM), for inactives: at the highest dose activity change, negative = inhibition, most hits filed as inhibitors | AID 504834 | P. falciparum luciferase reporter growth, 96 h | 320,000 tested, 6.9% active; further: potency means the concentration at half of the fitted maximal effect; on the % scale 0 is the no-effect control and ±100 the full control effect
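P. falciparum expressing integrated firefly luciferase grown in erythrocytes (2% hematocrit, 0.05% parasitemia final) with compounds for 96 hours at 37 C, 5% CO2. Growth inhibition read as loss of luminescence after adding luciferase detection reagent.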
Shiga inhibitor: Shiga toxin inhibition | 290,000 tested, 9.2% active | Vero cells, Shiga toxin protein synthesis inhibition reporter | inhibition, % at 38.7 µM; in the data active means inhibition mostly above about 28%, no sharp cut-off; inactive means mostly below about 43%; further: 0% is about no effect
* = called active by the depositor; i = inactive; ? = inconclusive; · = no result shown; [ ] = another dose, or the depositor's remark. In the library only some 21% were active in any assay of this set; here they are far more common. Unless noted, the call rests on the fitted dose curve; in most records, active means well fitted curve in the direction sought with a large enough effect; inconclusive means small, poorly fitted or top-dose-only effect, or another doubt; inactive means no such curve, though single readings can be large; an effect the other way counts as inactive or inconclusive.

SMILES	CHX counter	FBPA Giardia inh	NS1 function inh	Pf growth 48h	Pf growth 96h	Shiga inhibitor
O=C(Nc1ccc2nc(C3CC3)n(Cc3ccccc3)c(=O)c2c1)C1CC1	22.6*	1.3%	1.5%	52.9%	-17.6%	31.4*
COCCCNC(=S)NNC(=O)c1ccc(C(C)(C)C)cc1	2.6	4.3%	-1.2%	3.9%	-19.5%	-19.4
CCc1ccc(NC(=O)C2C3CCC(O3)C2C(=O)O)cc1 (stereo not given)	4.6	-1.3%	10.6%	2.8%	-28.3%	-14.4
COc1ccc(CC(=O)Nc2ccc(-c3ccc4nnc(C)n4n3)cc2)cc1OC	-1.2	-2.2%	-6.6%	-18.1%	-35.5%	-1.7
COc1ccc(-c2cccc(C3CC=CC4C3C(=O)N(Cc3ccccc3)C4c3ccc4ccccc4c3)c2)cc1 (stereo not given)	5.5	1.7%	-1.4%	9.28µM*	14.7µM*	0.9
O=C(Cc1ccccc1)c1ccccc1C(=O)N1CCCCC1	2.2	2.5%	-5.5%	·	8.3%	21.6
COc1ccc(S(=O)(=O)N(CCCN2CCCC2=O)Cc2cc3c(C)cc(C)cc3[nH]c2=O)cc1	15.4	-8.0%	-10.0%	9.28µM*	-18.1%	-11.9
COc1ccc(/C=C2\SC(=N)N(c3nccs3)C2=O)cc1OC	14.3*	27.8%	-10.5%	?	?	-0.8
CC1CC1C(=O)Nc1ccc(S(=O)(=O)N2CCCCC2)cc1 (stereo not given)	·	·	·	?	1.5%	·
CC/C(=N\Nc1ccccc1)c1c(O)n(C)c(=O)n(C)c1=O	-7.5	-1.2%	2.1%	-16.4%	?	-6.1
CCCc1n[nH]c2c1C(=O)CC(C)(C)C2	-3.7	7.8%	-14.3%	-2.9%	0.0%	6.9
CCC1(c2ccccc2)NC(=O)N(CC(=O)Nc2cc(S(=O)(=O)N3CCCCC3)ccc2OC(C)C)C1=O (stereo not given)	·	·	·	10.4µM*	?	·
CSC1=NSC2=NC(=O)/C(=C\c3cccs3)C(=N)N12	42.4*	-0.6%	-24.8%	125.2%	39.6%	41.9*
O=C(N/N=C/c1ccc(F)cc1)c1cc(-c2ccccn2)nc2ccccc12	·	·	·	-25.9%	8.3%	·
Cc1cc(NC(=O)c2noc3c2CCc2ccccc2-3)no1	-1.5	-3.4%	-3.8%	36.8%	-11.9%	7.1
COc1ccc(Cl)cc1NC(=S)NCCSc1ccc(C)cc1	-1.0	0.2%	-24.0%	-15.6%	11.7µM*	-1.4
COCCNC(=O)/C(C#N)=C/c1ccc2c(c1)OCO2	19.1*	-0.8%	5.7%	8.5%	?	41.4*
CC(C)(C)NC(=O)c1ccc(NC(=O)c2ccccc2-c2ccccc2C(=O)O)cc1	1.4	1.8%	16.6%	?	?	-9.9
COCc1cc(C)nc(Sc2nc3c(c(=O)n(C)c(=O)n3C)n2C)c1C#N	43.8	8.1%	3.8%	?	-51.4%	-6.3
Cc1ccc(C(=O)OCC(=O)N2CCCC2)cc1	42.9*	·	-0.3%	100.9%	103.1%	46.9*
CCOc1ccc2oc(C(=O)NC(C)(C)CC)c(C)c2c1	48.0*	-3.2%	·	121.3%	54.3%	66.8*
CCOC(=O)N1CCN(C(=O)CSCC(=O)Nc2nc(-c3ccc4c(c3)OCO4)cs2)CC1	16.3	-4.5%	6.4%	?	-18.2%	25.9
CCCCCC(=O)NC(=S)Nc1cccc(C(C)=O)c1	22.6*	-0.9%	1.2%	32.3%	?	32.3*
CCc1ccc(N2C(=O)C3CCCN3C2=S)cc1 (stereo not given)	12.6	6.6%	-2.9%	?	16.2%	51.6*
COCCn1c(=O)c(C)nc2cnc(Oc3cccc(Cl)c3)nc21	·	2.0%	·	·	·	·
SMILES	CHX counter	FBPA Giardia inh	NS1 function inh	Pf growth 48h	Pf growth 96h	Shiga inhibitor
COC(C(=O)Nc1ccnn1C1CCN(Cc2nccs2)CC1)c1ccccc1 (stereo not given)	1.8	7.3%	0.1%	21.8%	-17.1%	9.6
Cc1nc2[nH]c(=O)[nH]c(=O)c2[nH]1	·	-2.1%	·	·	·	·
Clc1ccc(-c2nc(NCCCN3CCOCC3)c3ccccc3n2)cc1	-2.9	-3.0%	-0.9%	?	?	-4.0
Cn1c(=O)c(C(=O)Nc2cnccn2)c(O)c2ccccc21	18.2	-1.2%	-59.4%	23.1%	?	27.2
CCOc1ccc(N2C(=O)CC(Cc3ccc(Br)cc3)C2=O)cc1 (stereo not given)	-1.4	9.9%	14.6%	-1.6%	?	-22.6
CN(C)CCCNc1c2ccccc2nc2ccccc12	-2.2	11.7%	-61.7%	1.04µM*	-7.7%	-5.2
Cc1ccc(S(=O)(=O)N2CCN(C(=S)NCc3ccc4c(c3)OCO4)CC2)cc1	9.9	2.0%	·	1.85µM*	?	-16.7
Cc1ccc(C(=O)NC2c3ccccc3-c3ccccc32)cc1	-1.8	4.0%	7.8%	1.4%	-20.9%	-1.7
O=C(c1ccccc1)c1ccc(N2CCCC2)cc1	23.5*	1.2%	-3.2%	117.4%	?	53.1*
Nc1cccc(/C=C/c2ccncc2)c1	19.6*	-0.6%	2.1%	41.0%	132.7%	58.7*
Cn1c(-c2ccc(N)cc2)nc2ccccc21	56.4*	-7.1%	-2.0%	60.6%	321.6%	74.8*
O=C1C2C(c3ccccc3)CC=CC2C(c2ccc3ccccc3c2)N1Cc1ccccc1 (stereo not given)	12.2	0.1%	·	·	·	5.8
Nc1ccc(-c2ccc3ccccc3n2)cc1	25.5*	?	0.7%	·	·	70.5*
CC(C)N=c1cc2n(-c3ccc(Cl)cc3)c3ccccc3nc-2cc1Nc1ccc(Cl)cc1	·	-0.5%[21.7 µM]	·	2.87µM*	?	·
CCCCN(C)CCCNC(=O)/C=C1\Sc2ccccc2NC1=O	0.8	1.0%	·	26.0%	10.5%	1.5
O=S(=O)(c1ccc(Cl)cc1)N1CCN(Cc2ccc(O)c3ncccc23)CC1	16.4	3.7%	·	1.85µM*	?	10.0
C(=N\N=C\c1ccccc1)/c1ccccc1	55.2*	2.1%	8.3%	i	-24.3%	132.3*
COc1ccc(NC(=O)c2c(Nc3ccccc3)sc(C(=O)c3ccc(F)cc3)c2N)cc1	7.2	1.5%	-2.2%	?	·	39.3
CC(C)(C)NC(=O)c1sccc1C(=O)O	22.4*	3.5%	-74.6%	48.3%	?	51.4*
Cc1csc2c(=O)n(CCO)c(=O)[nH]c12	-1.2	1.0%	-48.5%	?	0.0%	29.4
CC1(C)CC(=O)C=C(NC2CCCCCCC2)C1	-3.3	5.1%	6.3%	?	3.7µM*	-2.6
c1coc(-c2ccnc3nc(-n4cccc4)nn23)c1	5.5	1.3%	·	10.4µM*	?	-5.7
C[C@H](NC(=O)c1nc[nH]c1C(=O)NCCCCCN)C(=O)OCc1ccccc1	·	·	·	-27.1%	57.9%	·
Cc1cc(Cl)cc(C)c1OCCCCCn1ccnc1	-2.4	-8.5%	-40.0%	?	0.0%	-13.1
O=[N+]([O-])c1cc([N+](=O)[O-])c2cc3ccccc3nc2c1	-2.2	-12.6%	-56.8%	?	3.1%	3.2
COc1ccc(-n2cc(CNCCN3CCOC3=O)c(-c3ccccc3Cl)n2)cc1	-2.2	4.9%	0.1%	-6.6%	?	-3.8
Cc1cc(F)ccc1S(=O)(=O)N1CCCOC1CNC(=O)C(=O)NCc1ccccn1 (stereo not given)	-3.1	·	4.8%	-8.7%	-3.5%	23.0
CC(=O)C1C(c2cccc(F)c2)NC(=O)NC1(O)C(F)(F)F (stereo not given)	0.5	2.2%	5.5%	-3.5%	4.65µM*	-12.6

Assay outcomes (PubChem)
